The panel holds about 83,000 compounds, 20% with a hit somewhere; the sample as a whole holds those more often.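 Assay: single dose, 48 h. Readout: percent growth (0 = no net growth; negative = cell death). Active: <10.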 A number with no mark means an inactive call. Activity calls are given as the source filed them.
Legend:
Experiment in all cases: NCI-60 one-dose screen, 48 h (100 = growth as untreated, 0 = no growth, -100 = all killed)
Conditions in all cases: 10 µM unless noted
DU-145 prostate = system: DU-145 prostate
K-562 leukemia = system: K-562 leukemia
MALME-3M melanoma = system: MALME-3M melanoma
MDA-MB-231 breast = system: MDA-MB-231 breast
RXF 393 renal = system: RXF 393 renal
SF-268 CNS = system: SF-268 CNS
SF-539 CNS = system: SF-539 CNS
UACC-257 melanoma = system: UACC-257 melanoma
M14 melanoma = system: M14 melanoma
HCT-15 colon = system: HCT-15 colon
SNB-75 CNS = system: SNB-75 CNS
SNB-19 CNS = system: SNB-19 CNS
U251 CNS = system: U251 CNS
PC-3 prostate = system: PC-3 prostate
SK-MEL-5 melanoma = system: SK-MEL-5 melanoma
UACC-62 melanoma = system: UACC-62 melanoma
LOX IMVI melanoma = system: LOX IMVI melanoma
SK-MEL-28 melanoma = system: SK-MEL-28 melanoma
SF-295 CNS = system: SF-295 CNS
HT29 colon = system: HT29 colon

| Structure (SMILES) | growth (DU-145 prostate) | growth (K-562 leukemia) | growth (MALME-3M melanoma) [%] | growth (MDA-MB-231 breast) | growth (RXF 393 renal) [%] | growth (SF-268 CNS) [%] | growth (SF-539 CNS) [%] | growth (UACC-257 melanoma) | growth (M14 melanoma) [%] | growth (HCT-15 colon) | growth (SNB-75 CNS) [%] | growth (SNB-19 CNS) [%] | growth (U251 CNS) | growth (PC-3 prostate) [%] | growth (SK-MEL-5 melanoma) [%] | growth (UACC-62 melanoma) [%] | growth (LOX IMVI melanoma) | growth (SK-MEL-28 melanoma) [%] | growth (SF-295 CNS) [%] | growth (HT29 colon) |
| --- | --- | --- | --- | --- | --- | --- | --- | --- | --- | --- | --- | --- | --- | --- | --- | --- | --- | --- | --- | --- |
| COC(=O)C(C(=O)OC)C(Br)C(Br)C(Br)c1ccccc1 (configuration not stated) | 89.5% | 24.8% | 101 | 117% | 57.5 | 99.2 | 98 | 82.7% | 104 | 79.7% | 87.4 | 100 | 94.8% | 101 | 91.5 | 80.9 | -16% (active) | 106 |  |  |
| CCCCCCCCc1ccc(CCC(N)(CO)CO)cc1 | 3.12% (active) | -25.2% (active) | 26.2 | -24.1% (active) |  | 20.3 | 17.3 | 53.7% |  | -10% (active) | 57.6 | 52.5 | -85.2% (active) | 37.1 | 90.7 | 86.2 | -54% (active) | 92.8 | 67.9 | -83.4% (active) |
| CCCCn1c(Cc2ccc(OC)cc2)nc2cc(OC)c(OC)cc2c1=O | 103% | 48.6% | 112 | 73.9% |  | 86.1 | 103 | -56.6% (active) | 119 | 93.4% | 87.5 | 84.7 | 87.8% | 91.8 | 36.6 | 59.6 | 90.2% | 90.6 |  | 101% |
| Cc1c([C@H](C(Cl)Cl)[C@H](O)[C@H]2C[C@H](C)C(=O)O2)ccc2c1C(=O)[C@H]1[C@H]2C[C@@H](Br)[C@@]23O[C@@H](CO[C@H]2O)CC13C (some centres not stated) | -34.9% (active) | 7.69% (active) | 77.9 | 4.9% (active) | 15.5 | 33 |  | 61.9% | 33.2 | 7.63% (active) | 58.4 |  | 14.4% | 30.4 |  | 26.6 | 33.4% | 47.6 |  | 13.1% |
| CC(=O)C(CO)C(=O)Nc1ccccc1 (configuration not stated) | 112% | 102% | 109 | 102% |  | 107 | 95.4 | 85.7% | 99.5 | 98.8% |  | 101 |  | 102 | 103 | 98.2 | 83.7% | 99.8 | 107 | 101% |
| COc1cc(/C(=C2/O[C@@H]([C@H]3COC(C)(C)O3)[C@H]3OC(C)(C)O[C@@H]23)c2ccc3c(c2)OCO3)cc(OC)c1OC | 60.2% | 40.8% | 29.1 | 21.9% |  | 72 | 25.2 | 58.8% | 93.7 | 91.3% | 51.8 | 75.7 | 47.1% | 82.9 | 71.2 | 76.1 | 47% |  | 76.1 | 68.4% |
| CCOC(=O)C1CCCN1C(=O)C1(NC(C)=O)CCCC1 (configuration not stated) | 103% | 110% | 96.7 | 121% | 110 |  | 95.8 | 102% | 95.2 | 106% | 95.7 | 125 | 104% | 95.6 | 109 | 121 | 104% | 114 | 104 | 124% |
| C=CCNCCC#N | 113% | 109% | 114 | 119% | 109 | 112 | 107 | 111% | 101 | 99.9% | 79.1 | 102 | 107% | 98.5 | 99.1 | 109 | 59.5% | 106 |  | 105% |
| CC(=N\N=C(N)N)/C(=N/N=C(N)N)c1ccccc1 | 51.7% | 91.3% | 99.2 | 116% | 104 |  | 74.6 | 93.2% | 88.6 | 103% | 88.4 | 68 | 80.7% | 75.2 | 102 | 103 | 95.6% | 110 | 99.1 | 42.7% |
